The list is not random: actives were taken first. Their share in the collection is about 11%.
PNC assembly inh – High Content Assay for Compounds that inhibit the Assembly of the Perinucleolar Compartment. PC3M PTB-GFP, PNC prevalence imaging, 16 h; stronger effect = lower value. activity change (PNC), negative = inhibition, % at 10 µM. hit rate 3.1% among 140,000;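 active = readout at or below -70, meaning at least 70% loss of cells showing the perinucleolar compartment, a nuclear body marking cancer cells; inconclusive = readout between -30 and a set limit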
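PC3M cells stably expressing PTB-GFP, 750–1000 cells/well, treated 16 h at 37 °C with compound (23 nl of library stock), in duplicate. After paraformaldehyde fixation and Hoechst stain, imaged at 20x; PNC prevalence scored by image analysis.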
ALDH1A1 block – qHTS Assay for Inhibitors of Aldehyde Dehydrogenase 1 (ALDH1A1) | Potency, µM (titrated, usually from 75.3 µM), usual class: inhibitors | Aldehyde dehydrogenase 1A1 (Homo sapiens), P00352 | hit rate 7.3% among 220,000 | Purified ALDH1A1, NADH fluorescence, propionaldehyde substrate; active = well fitted inhibition curve with a large enough effect, not every such curve was filed as active; inconclusive = small, poorly fitted or top-dose-only effect, or another doubt; inactive = no such curve, though single readings can be large or run the other way
Target sequence (P00352 whole entry, looked up): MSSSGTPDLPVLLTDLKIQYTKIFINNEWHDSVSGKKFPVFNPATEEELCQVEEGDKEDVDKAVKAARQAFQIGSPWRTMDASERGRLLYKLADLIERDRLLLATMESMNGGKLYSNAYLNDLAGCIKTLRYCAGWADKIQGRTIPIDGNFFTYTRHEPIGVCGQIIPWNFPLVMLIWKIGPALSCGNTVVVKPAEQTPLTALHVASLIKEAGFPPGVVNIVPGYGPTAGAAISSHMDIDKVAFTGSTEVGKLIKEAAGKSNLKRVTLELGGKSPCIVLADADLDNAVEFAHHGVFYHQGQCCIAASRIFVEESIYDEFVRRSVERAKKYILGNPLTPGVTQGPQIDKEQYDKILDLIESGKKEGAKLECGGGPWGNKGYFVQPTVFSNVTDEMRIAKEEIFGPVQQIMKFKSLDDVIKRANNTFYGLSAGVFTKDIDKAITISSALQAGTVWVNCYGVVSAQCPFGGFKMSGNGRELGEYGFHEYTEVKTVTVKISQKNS
HttQ103 aggreg – qHTS Multiplex Assay to Identify Dual Action Probes in a Cell Model of Huntington: Aggregate Formation (GFP); hit rate 1.1% among 220,000; Potency, µM (doses to about 46.1 µM), hits mostly inhibitors; PC12 HttQ103-GFP aggregates, Acumen cytometry, 40 h; note: nearly all actives have a fitted effect of over 60% in size
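Ecdysone-promoter PC12 model expressing HTT exon 1 Q103 fused to GFP, induced by tebufenozide at 100 nM final. Compounds titrated; aggregates sized 1–25 µm scored on a 488 nm laser cytometer.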
CBFb-RUNX1 inh – qHTS Assay for Compounds Blocking the Interaction Between CBF-beta and RUNX1 for the Treatment of Acute Myeloid Leukemia; Runt-related transcription factor 1 (Homo sapiens) + Core-binding factor subunit beta …; AlphaScreen CBFb-His/RUNX1-biotin binding, biochemical; Potency, µM (titrated, usually from 59.8 µM), usual class: inhibitors; 230,000 tested, under 10 active; AID 1477, 2009
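Inhibition was taken as any reduction in AlphaScreen signal from the CBF-beta–RUNX1 pair (His and biotin tags, 30 nM each), measured after compound (15 min) and bead (90 min) incubations at room temperature.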
HPGD block – qHTS Assay for Inhibitors of HPGD (15-Hydroxyprostaglandin Dehydrogenase); hit rate 4.3% among 150,000; 15-hydroxyprostaglandin dehydrogenase [NAD(+)] (Homo sapiens), P15428; AID 894, 2007; purified HPGD, NADH fluorescence kinetic, PGE2 substrate; Potency, µM, actives largely listed as inhibitors; active = well fitted inhibition curve with a large enough effect, not every such curve was filed as active; inconclusive = small, poorly fitted or top-dose-only effect, or another doubt; inactive = no such curve, though single readings can be large or run the other way
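20 nM HPGD preincubated 15 min at room temperature with compound in 50 mM Tris-HCl pH 8, 0.01% Tween 20. Started with 1 mM NAD+ and 30 uM prostaglandin E2; NADH fluorescence (360/450 nm) read 5 times over 30-s intervals, last minus first.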
HTT ATP protect – qHTS Multiplex Assay to Identify Dual Action Probes in a Cell Model of Huntington: Cytoprotection (ATP) | PC12 HTT-Q103 induced, cytoprotection, ATP luminescence, 40 h | Potency, µM (titrated, usually from 56.4 µM), usual class: activators | hit rate 0.14% among 230,000; note: nearly all actives have a fitted effect of over 45% in size
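Huntington model: PC12 line, ecdysone-inducible HTTQ103 exon1–GFP, tebufenozide 100 nM. Test articles in a dose series. Endpoint luminescence from cellular ATP.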
Hits are given with their value; - = inactive; ? = inconclusive; . = no result shown; [ ] = dose if it differs, or a comment. Unless noted, calls come from the whole dose curve; as a rule, active = well fitted curve in the direction sought with a large enough effect; inconclusive = small, poorly fitted or top-dose-only effect, or another doubt; inactive = no such curve, though single readings can be large; an effect the other way counts as inactive or inconclusive.

SMILES	PNC assembly inh	ALDH1A1 block	HttQ103 aggreg	CBFb-RUNX1 inh	HPGD block	HTT ATP protect
CCN(CC)S(=O)(=O)c1ccc(NC2=NS(=O)(=O)c3ccccc32)cc1	-	?	-[9.22 µM]	-	-	-
Cc1ccc(O)c(C(=O)c2cc(C#N)c(=O)n(-c3nccs3)c2)c1	.	8.91µM	-	?	.	-
COCCN=C1NN=C(c2ccc(C)c([N+](=O)[O-])c2)CS1	.	?	-	-	.	-[10 µM]
O=Cc1ccc(-n2nncc2-c2ccc([N+](=O)[O-])cc2)cc1	.	12.6µM	-[9.22 µM]	-	.	-[10 µM]
N=c1ncn(Cc2ccccc2)c2nc(SCCOc3ccccc3)[nH]c12	-	-	-	-	.	-[10 µM]
CC(=Nc1ccccc1)C1=C(O)COC1=O	-	5.6µM	-[9.22 µM]	-	-	-
CCN(CC)c1ccc(C(NC(C)=O)NC(C)=O)cc1	-	14µM	-	-	-	-
COC(=O)CSc1ccc(S(=O)(=O)N2CCC(C)CC2)cc1[N+](=O)[O-]	-109.3	-	-	-	-	.
COc1ccc(C(c2c(O)nc(SC)n(C)c2=O)c2c(O)nc(SC)n(C)c2=O)cc1O	?	14.1µM	-	-	-	-[10 µM]
COCC1=C2c3ccccc3[C@@H]3CNC(=O)C3(C(=O)OC)C[C@@H]2n2c(=O)n(-c3ccccc3)c(=O)n2C1 (some centres undefined)	.	-	.	-	-	-
C=C(CC(=O)OC)C[C@]1(CC(=O)OC)CC2(CC=C(C)C)C(=O)C(C(=O)c3ccccc3)=C(OC(=O)c3ccc(Br)cc3)C(CC=C(C)C)(C1)C2=O (some centres undefined)	.	-[13.5 µM]	.	-[13.1 µM]	.	-[10 µM]
CC(=O)n1cc([C@@H]2C=C(C(=O)N3CCN(Cc4ccccc4)CC3)O[C@H](OCc3ccc(CO)cc3)C2)c2ccccc21	.	15.8µM	-[9.22 µM]	-	.	-[10 µM]
Cc1ccc(NC(=O)CCl)cc1S(=O)(=O)N1CCCCCC1	.	1.5µM	?	-	.	-
NC1=N[C@H](c2ccc(Cl)cc2)N(c2ccc(S(=O)(=O)Nc3ncccn3)cc2)C(N)=N1	.	-[13.5 µM]	.	.	-	-[10 µM]
CN(C)c1ccc(-c2cncnc2Nc2ccccc2)cc1	.	25.1µM	.	.	.	-
COc1ccc(/C=N/NC(=O)CN2CCSCC2)cc1C	-	10µM	-	-	-	.
COc1ccc(/C=C2\CCCC(C(=O)C(F)(F)F)=C2O)cc1	-	0.447µM	-	-	-	-
Cc1ccc(CNCc2ccccc2Cl)cc1	?	-	-	-	-	-
CC(=O)Nc1ccc(Nc2ncnc3c2cnn3-c2ccc(C)cc2C)cc1	-	-	-	-	-	-
COc1ccc(N2C(=O)C3C(c4ccc(C(=O)O)cc4)NC(Cc4ccccc4)(C(=O)O)C3C2=O)c([N+](=O)[O-])c1 (centres undefined)	.	11µM	-	-	.	-[10 µM]
Nc1c(S(=O)(=O)c2cccc(Cl)c2)c2nc3ccccc3nc2n1/N=C/c1ccc(O)c(O)c1	-	-	?	-	-	-
O=C(NCc1ccco1)c1cc(-c2cccs2)on1	-	22µM	-	-	?	-
COc1ccc(OC)c(-n2nnnc2SCC(=O)NCc2ccc3c(c2)OCO3)c1	-	12.6µM	-	-	-	-[10 µM]
O=C(N/N=C/c1ccc(OCc2ccccc2)cc1)c1ccncc1	.	?	-	-	.	-
Cc1cc(C)cc(NC(=S)/C(=C(\[O-])c2ccc(Cl)s2)[n+]2cccc(C)c2)c1	.	25µM	-[9.22 µM]	-	.	-
SMILES	PNC assembly inh	ALDH1A1 block	HttQ103 aggreg	CBFb-RUNX1 inh	HPGD block	HTT ATP protect
C#CCNC(=O)C1=C[C@@H](c2coc3ccccc3c2=O)C[C@@H](OCCCCO)O1	.	10µM	-[9.22 µM]	-	.	-[10 µM]
CN(C)CCCNc1ncnc2nc[nH]c12	.	-[13.5 µM]	.	.	-	-[10 µM]
CCN(CC)C(=O)C(=O)c1cn(CC(=O)N2CCc3ccccc3C2)c2ccccc12	.	0.71µM	-	-	.	-
COc1ccc(CNC(=S)Nc2ccc(S(N)(=O)=O)cc2)cc1	.	28.2µM	-	-	.	-[10 µM]
CCOC(=O)CCN1C(=O)[C@H]2[C@H]3[C@H](O)[C@H](O)C/C(=N/OC[C@@H](O)COCc4ccco4)[C@H]3CC[C@@H]2C1=O	.	-[13.5 µM]	.	-[13.1 µM]	.	?
Cc1ccc(-c2ccc(SCC(=O)N3CCc4ccccc43)nn2)cc1	-83	-	-	-	-	-[10 µM]
CC(C)c1ccc(NC(=O)c2csnn2)cc1	-	17.8µM	-	-	?	-
COc1ccc(S(=O)(=O)N2CCN(CC(=O)Nc3cc(OC)cc(OC)c3)CC2)cc1	-	?	-	-	-	-
Cc1ccc(NC(=S)N/N=C/c2ccc(Cl)c([N+](=O)[O-])c2)cc1	-	-	-	-	-	-
CC1CC(C)CN(CCCSc2ccccc2)C1 (centres undefined)	-	24µM	-	-	-	.
CSCC[C@H](NC(=O)[C@H](CC(C)C)NC(=O)[C@@H]1CCCN1C(=O)[C@H](Cc1ccccc1)NC(=O)[C@H](Cc1ccccc1)NC(=O)[C@H](CCC(N)=O)NC(=O)[C@H](CCC(N)=O)NC(=O)[C@@H]1CCCN1C(=O)[C@H](CCCCN)NC(=O)[C@@H]1CCCN1C(=O)[C@@H](N)CCCN=C(N)N)C(N)=O	.	.	.	-	.	.
COc1ccccc1-c1nnc2sc(-c3ccc(N(C)C)cc3)nn12	-	?	?	-	.	-[10 µM]
Cc1nn(-c2ccccc2)c(Cl)c1/C=C1\SC(=S)NC1=O	?	?	?	-	15.8µM	-
Cc1oc2c(cc(NS(=O)(=O)c3ccc4c5c(cccc35)C(=O)N4)c3ccccc32)c1C(=O)OC(C)C	-	?	-	-	-	-
Cc1ccccc1OCCSCc1nc2ccccc2[nH]1	?	-	3.55µM	-	-	-[10 µM]
COc1ccccc1/C=C/C(=O)/C=C/c1ccccc1O	.	.	-[9.22 µM]	-	.	-[10 µM]
CCCC(=O)c1ccc(N2CCOCC2)c(F)c1	-	-	-	-	-	-
O=c1cc(C(F)(F)F)nc(-c2ccccc2)[nH]1	?	-	-	-	14µM	-[10 µM]
CCOC(=O)c1oc2ccccc2c1CN1CCCCC1	.	-	-	?	.	-
O=C(Cc1ccc(Cl)cc1)c1c(O)cc(O)cc1O	.	-	.	-	?	-[1.9 µM]
O=C(c1ccccc1)N(Cc1nc2ccccc2c(=O)[nH]1)C1CCCCC1	.	3.5µM	-[9.22 µM]	-	.	-[10 µM]
O=C(O)CN(CC(=O)O)c1ccccc1OCCOc1ccccc1N(CC(=O)O)CC(=O)O	.	.	.	-	.	.
Cc1c(OCc2nn[nH]n2)ccc2c(-c3ccccc3)cc(=O)oc12	-	16µM	-	-	13µM	-[0.074 µM]
O=C(CCn1c(=O)oc2ccccc21)Nc1ccc2c(c1)OCCO2	.	.	-[9.22 µM]	-	.	-[10 µM]
COc1cc(CNc2ccc(N3CCCC3)cc2)ccc1OCc1ccccc1F	-	-	-	-	-	-[10 µM]
CC(C)(C)c1ccc(C(=O)c2c[nH]c(C(=O)NCC3CCCO3)c2)cc1 (centres undefined)	-	-	?	-	12.6µM	-[10 µM]

High-throughput results deposited in PubChem BioAssay by National Center for Advancing Translational Sciences (NCATS).
